Giardia killer = Giardia lamblia killing. 0.15% of 340,000 active. activity change, % at 7.66 µM, hits read low. Giardia lamblia trophozoite viability; in the data active means activity change below about -80%; inconclusive means between about -30% and that limit;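 further: parasites exposed to compound for two days anaerobically before the ATP read; on the % scale 0 is the no-effect control and ±100 the full control effect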
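Giardia trophozoites, 100 cells per well, were exposed to compounds for 48 hrs at 37 deg C under anaerobic conditions; viability was then read as ATP content by bioluminescence after 15-30 min at room temperature.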
MCF10A rereplic = DNA re-replication induction in MCF 10a cells; MCF 10A DNA re-replication, Hoechst nuclear intensity, 48 h; Potency, µM (series often up to 46.1 µM), for inactives: at the top dose activity, positive = re-replication, usual class: activators; 2.9% of 350,000 active; further: potency means the concentration at half of the fitted maximal effect; % of control where 0% means no effect; nearly all actives have a fitted effect of over 50% in size
SW480 rerep = induces DNA re-replication in SW480 colon adenocarcinoma cells. 1.8% of 340,000 active. SW480 DNA re-replication, Hoechst DNA content imaging, 48 h. Potency, µM (titrated, usually from 46.1 µM), inactives show at the highest dose re-replication activation, actives largely listed as activators. AID 624297; further: potency means the concentration at half of the fitted maximal effect; % of control where 0% means no effect; nearly all actives have a fitted effect of over 55% in size
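250 cells/well; 23 nL cpd via pin tool; 48 hr, 37 C, 5% CO2; Hoechst 40 min; imager read of total nuclear intensity, ex 405/em 500-530 nm.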
S-ASM inh = blocks human secretory acid sphingomyelinase; P17405; placental ASM, HMU-PC fluorogenic substrate, 60 min; Potency, µM (highest dose often 57.5 µM), for the others: top-dose activity change, negative = inhibition, actives largely listed as inhibitors; 0.006% of 340,000 active; AID 504937; further: potency means the concentration at half of the fitted maximal effect
Target sequence (P17405 47-631 limits assumed): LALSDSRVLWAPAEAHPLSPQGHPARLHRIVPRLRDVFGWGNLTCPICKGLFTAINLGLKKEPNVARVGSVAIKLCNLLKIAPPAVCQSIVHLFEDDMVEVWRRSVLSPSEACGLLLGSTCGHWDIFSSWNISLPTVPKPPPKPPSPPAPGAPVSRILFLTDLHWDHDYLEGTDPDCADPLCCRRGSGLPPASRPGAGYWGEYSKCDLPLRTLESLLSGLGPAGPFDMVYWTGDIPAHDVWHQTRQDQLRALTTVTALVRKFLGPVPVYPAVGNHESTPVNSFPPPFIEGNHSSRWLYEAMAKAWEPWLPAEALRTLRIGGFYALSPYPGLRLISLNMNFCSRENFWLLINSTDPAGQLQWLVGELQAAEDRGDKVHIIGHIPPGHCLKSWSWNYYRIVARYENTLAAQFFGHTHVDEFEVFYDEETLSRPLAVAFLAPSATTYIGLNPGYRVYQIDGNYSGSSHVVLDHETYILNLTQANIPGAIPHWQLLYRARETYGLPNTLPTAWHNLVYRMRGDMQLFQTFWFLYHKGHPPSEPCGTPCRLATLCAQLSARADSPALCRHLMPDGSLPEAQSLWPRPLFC
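HMU-PC0 cleavage (9 uM final) by human placental ASM, 60 min at 37 °C following 10 min compound exposure at RT; stopped at pH 10, fluorescence Ex 386/Em 447 nm.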
KB-V1 MDR tox = KB-V1 MDR subline cytotoxicity; KB-V1 MDR cells viability, CellTiter-Glo, 72 h; Potency, µM (titrated, usually from 46.1 µM), usual class: cytotoxic; 3.4% of 400,000 active; further: potency means the concentration at half of the fitted maximal effect; on the % scale 0 is the no-effect control and ±100 the full control effect; nearly all actives have a fitted effect of over 60% in size
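In this primary screen, KB-V1 cells overexpressing P-gp are incubated with library compounds (lowest to highest concentration) for 72 h at 37 degrees C before a luminescent ATP viability read.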
KB-3-1 tox = KB-3-1 parental cell cytotoxicity; KB-3-1 viability, CellTiter-Glo ATP luminescence, 72 h; Potency, µM (titrated, usually from 46.1 µM), actives largely listed as cytotoxic; 1.4% of 400,000 active; AID 1347075; further: potency means the concentration at half of the fitted maximal effect; on the % scale 0 is the no-effect control and ±100 the full control effect; nearly all actives have a fitted effect of over 60% in size
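Viability of parental KB-3-1 cells, measured by CellTiter-Glo luminescence, followed a 72 h incubation at 37 °C with pinned compounds in phenol-red-free DMEM containing 10% FBS.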
Starred values were filed as active, the others as inactive; i = inactive; u = inconclusive; x = not tested or not shown; ! = a repeat was not active; [ ] = another dose, or the depositor's remark. Hits are enriched below; roughly 6.9% of the tested compounds scored in any of these assays. Unless noted, the call rests on the fitted dose curve; in most records, active means well fitted curve in the direction sought with a large enough effect; inconclusive means small, poorly fitted or top-dose-only effect, or another doubt; inactive means no such curve, though single readings can be large; an effect the other way counts as inactive or inconclusive.

SMILES	Giardia killer	MCF10A rereplic	SW480 rerep	S-ASM inh	KB-V1 MDR tox	KB-3-1 tox
Cc1ccc2nc3c(cc(C(=O)NC4CCCC4)c(=N)n3C3CCCCC3)c(=O)n2c1	6.1	u	u	186.6%	u	u
O=C(CC[C@H]1O[C@@H](n2ccc(=O)[nH]c2=O)[C@H](O)[C@@H]1O)N[C@@H](Cc1ccccc1)C(=O)NCC1CCCO1 (some centres undefined)	x	x	x	x	7.31µM*	i
Oc1ccc(Br)cc1-c1cc(-c2ccccc2Cl)[nH]n1	4.7	25.1%	5.17µM*	-3.8%	u	u
S=C(NCCCc1cnc[nH]1)NCCCN(Cc1ccc(Cl)cc1)c1ncc(Br)cn1	9.4	x	x	x	i	i
CC(C)(O)C#Cc1ccc(C(=O)N2CCCC(CNS(=O)(=O)c3cccs3)C2)o1 (centres undefined)	3.1	9.1%	20.6µM*	-1.5%	i	i
O=C(NCCCN1CCN(c2cccc(Cl)c2)CC1)Nc1ccccc1C(F)(F)F	x	x	x	x	i	i
Cc1ccc(NC(=O)c2ccc3c(c2)nnn3C)cc1	-8.7	11.0%	-5.8%	0.3%	i	i
C(=Cc1cnc2ccccc2n1)c1ccc2c(c1)OCO2	x	x	x	x	14.6µM*	i
CCCCNC1C(CC)C(CCC)C(C#N)(C#N)C1(C#N)C#N (centres undefined)	-2.1	20.6µM*	u	8.2%	u	u
CN(C)C(CNC(=O)c1cccc(S(=O)(=O)N2CC3(C)CC2CC(C)(C)C3)c1)c1ccco1 (centres undefined)	-19.6	1.3%	-0.4%	3.4%	i	i
CC(Sc1nc2c(c(=O)[nH]1)CCCC2)C(=O)Nc1cc(C(F)(F)F)ccc1Cl (centres undefined)	x	x	x	x	i	i
CCOC(=O)[C@]12CCCC=C1N(Cc1ccc(Cl)cc1Cl)C(=O)[C@H](CC(=O)NCc1ccc(OC)c(OC)c1)C2	x	x	x	x	18.4µM*	u
CCOc1cccc2cc(-c3nnc(NCc4ccco4)s3)c(=O)oc12	-8.1	20.6µM*	u	300.7%	i	i
COc1ccc(CN([C@H](CO)CC(C)C)S(=O)(=O)N(Cc2ccccc2)[C@H](CO)CC(C)C)cc1	7.5	267.4%	-17.0%	-12.6%	16.4µM*!	u
COc1ccccc1-c1noc(-c2ccc(N3CCN(c4ccccc4)CC3)c([N+](=O)[O-])c2)n1	x	x	x	x	i	i
O=C(Cn1ccc2cc(S(=O)(=O)N3CCCCCC3)ccc21)NCCc1ccc(Cl)cc1	x	x	x	x	i	i
CCOC(=O)C1CCN(C(=O)c2cnn(-c3ccc(F)cc3)c2-n2cccc2)CC1	x	x	x	x	u	i
COC(=S)Nc1cccc(C(F)(F)F)c1	-2.2	u	-14.8%	-1.2%	i	i
CCC(CC)C(=O)Nc1c(C(=O)N2CCN(c3ccccc3F)CC2)oc2ccccc12	x	x	x	x	u	i
CCCCOc1ccc(-c2cn3ccccc3n2)cc1[N+](=O)[O-]	-16.3	11.6µM*	25.8%	-12.8%	u	i
CN(CC(=O)Nc1cccc(F)c1)C(=O)c1ccc(-c2cccc(C(F)(F)F)c2)o1	13.8	27.6%	1.3%	-23.0%	u	i
COc1ccc(OC)c(NC(=O)c2ccccc2SC)c1	-1.7	2.2%	-1.4%	2.1%	18.4µM*	i
COC(=O)c1ccc(NC(=O)CSc2nc3ccc(OC)cc3[nH]2)cc1	x	x	x	x	i	i
COc1cc(OC)c(NC(=O)CCCn2nc(C)c3sc4ccccc4c3c2=O)cc1Cl	x	x	x	x	i	i
N#Cc1nc(Nc2cc(F)cc(F)c2)c2ncn(CCCO)c2n1	x	x	x	x	i	u
SMILES	Giardia killer	MCF10A rereplic	SW480 rerep	S-ASM inh	KB-V1 MDR tox	KB-3-1 tox
COC(=O)c1sc(NC(=O)c2ccco2)nc1C	5.7	-5.4%	-5.9%[9.22 µM]	-1.0%	i	i
CCOC(=O)C1C(=O)CC(=O)C(C(=O)OCC)C1c1ccc(O)cc1 (centres undefined)	x	x	x	x	i	i
Cc1ccccc1-c1cc(-c2ccccc2O)n[nH]1	6.0	u	u	-18.2%	18.4µM*	u
Cc1cccc(NC(=O)CN2CCC(C(=O)c3ccc4c(c3)OCCO4)CC2)c1	9.9	26.0%	2.5%	2.3%	11.6µM*	u
COc1ccc(N2CCN(C(=O)NCc3ccc(C)cc3)CC2)cc1	-10.8	u	u	3.0%	5.8µM*	0.517µM*
COc1ccccc1OCC(=O)NCC(c1ccc(Cl)cc1)N1CCCCC1 (centres undefined)	x	x	x	x	i	i
CC(C)c1ccc2c(c1)-c1ccccc1S(=O)(=O)N2CC(=O)N1CCCCC1	x	x	x	x	i	i
COc1cccc(OC)c1-c1nn2c(-c3cc(-c4ccccc4)n[nH]3)nnc2s1	5.6	14.6µM*	9.2µM*	-1.0%	u	u
Cc1cc(C)nc(SCC(=O)Nc2ccccc2[N+](=O)[O-])n1	4.3	0.7%	-3.1%	1.5%	23.1µM*	i
CC(C)(C)c1ccc(/C=C/C(=O)c2ccc(NC3=NCCCS3)cc2)cc1	-5.5	18.4µM*	u	-18.3%	u	u
COc1ccc(C2=Nc3ccccc3N(C(=O)c3ccc(C(F)(F)F)cc3)C2C(=O)Nc2c(C)cccc2C)cc1 (centres undefined)	x	x	x	x	i	i
COc1ccccc1CNc1nc(NCc2cccc(OC)c2OC)c2sccc2n1	x	x	x	x	20.6µM*	i
Cc1cccc(N2CCN(C(=O)c3csc4ccccc34)CC2C)c1 (centres undefined)	-2.2	u	x	-3.0%	14.6µM*	u
Cc1cc(C)nc(NC(N)=NCCc2c[nH]c3ccccc23)n1	6.1	9.1%	8.4%	-4.6%	i	u
CO/N=C(/C(=O)N[C@@H]1C(=O)N2C(C(=O)O)=C(CSc3cnns3)CS[C@H]12)c1csc(N)n1	x	0.3%	-4.6%	x	x	x
CCN(C(=O)Cn1ncc2c1-c1cc(C)ccc1OC2)c1cc(Cl)ccc1OC	x	x	x	x	i	i
Cc1ccc(S(=O)(=O)Nc2cccc(-c3cn4ccsc4n3)c2)cc1	-15.3	13µM*	u	-14.6%	23.1µM*	u
Cc1ccccc1OCC(O)CN1CCN(CCN2C(=O)c3cccc4cccc(c34)C2=O)CC1 (centres undefined)	-2.0	15.0%	10.0%	-2.3%	u	u
Cc1ccc(-n2cc3c(-c4cccc(Br)c4)nnc(C)c3n2)cc1	14.6	13.8%	-0.5%	-12.8%	16.4µM*	u

Screening results deposited in PubChem BioAssay by National Center for Advancing Translational Sciences (NCATS).
